Compounds without any hit were thinned out: in the full panel of roughly 83,000, 20% have a hit.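 Results are percent growth after 48 hours of single-concentration exposure. 100 means growth as in untreated cells, lower positive values show inhibition; negative values down to -100 show cell death.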 Activity calls are given as the source filed them. How the source made its calls: active means growth percent below 10; inactive means the rest. *1 amine or outer side, *2 acyl side, *3 side chain or, on linkers, in order; H or OH if unused. Where a SMILES comes first, the peptide text is derived from it. Bridges are numbered along the chain shown (N, C = ends). Roman numbers before positions name the chains, in order. [ ]: non-standard residue; d: D form. Actinocin(1to9) = Cc1c2oc3c(C)ccc(C(=O)[*:2])c3nc-2c(C(=O)[*:1])c(N)c1=O; NMeV = CN[CH](C(=O)O)C(C)C; Sar = CNCC(=O)O
Key:
Test in all cases: NCI-60 one-dose screen, 48 h (100 = growth as untreated, 0 = no growth, -100 = all killed)
HCT-15 colon = conditions: 10 µM unless noted
HT29 colon = conditions: 10 µM unless noted
SNB-75 CNS = conditions: 10 µM unless noted
SNB-19 CNS = conditions: 10 µM unless noted
PC-3 prostate = conditions: 10 µM unless noted
SK-MEL-5 melanoma = conditions: 10 µM unless noted
UACC-62 melanoma = conditions: 10 µM unless noted
LOX IMVI melanoma = conditions: 10 µM
SK-MEL-28 melanoma = conditions: 10 µM unless noted
U251 CNS = conditions: 10 µM unless noted

Measured: growth

S=C1SCN(Cc2cccs2)CN1Cc1cccs1
inactive: HCT-15 colon 96.6% | HT29 colon 97.2% | SNB-75 CNS 86.2% | SNB-19 CNS 96.5% | PC-3 prostate 96.2% | SK-MEL-5 melanoma 94% | UACC-62 melanoma 94% | LOX IMVI melanoma 93% | SK-MEL-28 melanoma 109%

CCCCOS(=O)(=O)c1ccccc1
inactive: HCT-15 colon 102% | HT29 colon 104% | SNB-75 CNS 85.9% | SNB-19 CNS 103% | U251 CNS 104% | PC-3 prostate 101% | SK-MEL-5 melanoma 117% | LOX IMVI melanoma 97.1% | SK-MEL-28 melanoma 126%

Fc1ccc(NCCS)cc1
inactive: HCT-15 colon 105% | HT29 colon 111% | SNB-75 CNS 80.4% | SNB-19 CNS 107% | U251 CNS 97.9% | PC-3 prostate 99.1% | UACC-62 melanoma 106% | LOX IMVI melanoma 91.7% | SK-MEL-28 melanoma 103%

C/C(=N\NC(=S)N1CC2CCC(CC2)C1)c1ccccn1
active: HT29 colon 6.46% | PC-3 prostate -4.47% | SK-MEL-5 melanoma -68.3% | UACC-62 melanoma -36.7% | LOX IMVI melanoma 4.04%
inactive: HCT-15 colon 18.4% | SNB-75 CNS 33.8% | SNB-19 CNS 11.7%

COC(=O)C(=[N+]=[N-])C(=O)c1ccc([N+](=O)[O-])o1
inactive: HCT-15 colon 10.5% | HT29 colon 61.5% | SNB-75 CNS 103% | SNB-19 CNS 92.9% | PC-3 prostate 74% | SK-MEL-5 melanoma 93.6% | UACC-62 melanoma 74% | LOX IMVI melanoma 78.9% | SK-MEL-28 melanoma 109%

COc1cc(/C=C/C(=O)CC(=O)/C=C/c2ccc(O)c(OC)c2)ccc1O
active: HT29 colon -20.3% | SNB-75 CNS 7.11% | LOX IMVI melanoma 8.79%
inactive: HCT-15 colon 13.8% | SNB-19 CNS 48.2% | PC-3 prostate 36.8% | SK-MEL-5 melanoma 71% | UACC-62 melanoma 53.5%

CCCCCCCCCCCC(=O)OC(C)C(=O)NCCCC (centres undefined)
inactive: HCT-15 colon 106% | HT29 colon 101% | SNB-75 CNS 105% | SNB-19 CNS 106% | PC-3 prostate 95.8% | SK-MEL-5 melanoma 102% | UACC-62 melanoma 103% | LOX IMVI melanoma 93.6%

COc1ccc2nc3cc(Cl)ccc3c(NCCCCCN3CCCCC3)c2c1
active: HCT-15 colon -32.2% | HT29 colon -41.3% | SNB-75 CNS -98.1% | SNB-19 CNS 2.99% | PC-3 prostate -45.3% | SK-MEL-5 melanoma -96.9% | UACC-62 melanoma -67.9% | LOX IMVI melanoma -80.4%

CCC(C)C1NC(=O)C(NC(=O)c2c3nc4c(C(=O)NC5C(=O)NC(C(C)CC)C(=O)N6CCCC6C(=O)N(C)CC(=O)N(C)C(C(C)C)C(=O)OC5C)ccc(C)c4oc-3c(C)c(=O)c2N)C(C)OC(=O)C(C(C)C)N(C)C(=O)CN(C)C(=O)C2CCCN2C1=O (centres undefined) (I: TIP[Sar][NMeV] / II: TIP[Sar][NMeV]; ester I:1-I:C, II:1-II:C; linker I:N-II:N via Actinocin(1to9); configuration not given here)
active: HCT-15 colon 2.48% | HT29 colon 0.216% | SNB-75 CNS -87.2% | SNB-19 CNS 4.27% | U251 CNS 1.81% | PC-3 prostate -3.84% | UACC-62 melanoma -67.8% | LOX IMVI melanoma 0.241%

CCOc1ccc(C(C[N+](=O)[O-])Sc2ccccc2N)cc1 (centres undefined)
inactive: SNB-75 CNS 61.3% | SNB-19 CNS 46.2% | PC-3 prostate 10.7% | SK-MEL-5 melanoma 40.9% | UACC-62 melanoma 64.6%
active: HCT-15 colon -11.3% | HT29 colon -49.7%

Nc1ccc(-c2ccc(N)c(S(=O)(=O)O)c2)cc1S(=O)(=O)O
inactive: HCT-15 colon 118% | HT29 colon 109% | SNB-75 CNS 83.1% | SNB-19 CNS 101% | U251 CNS 115% | PC-3 prostate 101% | SK-MEL-5 melanoma 111% | LOX IMVI melanoma 94.4% | SK-MEL-28 melanoma 119%

CCC[CH2][Sn]1([CH2]CCC)[O]C2C(CO)OC(n3ccc(N)nc3=O)C2[O]1 (centres undefined)
active: HCT-15 colon -59.3% | HT29 colon -69.8% | SNB-75 CNS -21.2% | PC-3 prostate -11.3% | SK-MEL-5 melanoma -72.1% | UACC-62 melanoma -89% | LOX IMVI melanoma -57% | SK-MEL-28 melanoma -90.3%
inactive: SNB-19 CNS 28.4%

O=C(Cc1ccccc1)C(F)(F)F
inactive: HCT-15 colon 107% | HT29 colon 112% | SNB-75 CNS 92.4% | SNB-19 CNS 109% | U251 CNS 97.8% | PC-3 prostate 96.3% | UACC-62 melanoma 104% | LOX IMVI melanoma 96.5% | SK-MEL-28 melanoma 99.2%

O=[N+]([O-])c1ccc(Oc2ccccc2Cl)c([N+](=O)[O-])c1
inactive: HCT-15 colon 77% | HT29 colon 90.2% | SNB-75 CNS 83.2% | SNB-19 CNS 95.7% | U251 CNS 88.4% | PC-3 prostate 97.1% | SK-MEL-5 melanoma 95.1% | LOX IMVI melanoma 44.2% | SK-MEL-28 melanoma 103%

CC(C)c1ccc(Nc2n[nH]c(=S)s2)cc1
inactive: HCT-15 colon 99.8% | HT29 colon 76.1% | SNB-75 CNS 92.3% | SNB-19 CNS 99.1% | PC-3 prostate 93.6% | SK-MEL-5 melanoma 101% | UACC-62 melanoma 99% | LOX IMVI melanoma 101% | SK-MEL-28 melanoma 112%

COc1ccc2c(c1OC)OCC(CN(C)C)C2=O (centres undefined)
active: HCT-15 colon -58.5%
inactive: HT29 colon 73.3% | SNB-75 CNS 93.4% | SNB-19 CNS 99.1% | PC-3 prostate 98.3% | SK-MEL-5 melanoma 101% | UACC-62 melanoma 95.9% | LOX IMVI melanoma 87%

Oc1c(Cl)cc(Cl)cc1C(c1cc(Cl)cc(Cl)c1O)C(Cl)(Cl)Cl
inactive: SNB-19 CNS 19.2% | UACC-62 melanoma 11.8% | SK-MEL-28 melanoma 30.4%
active: HCT-15 colon 2.87% | HT29 colon 7.53% | SNB-75 CNS -7.64% | PC-3 prostate -7.63% | SK-MEL-5 melanoma -38.8% | LOX IMVI melanoma 0.701%

CN(C)CC(C)(CN(C)C)C(=O)/C=C/c1c(Cl)cccc1Cl
inactive: HT29 colon 12.2% | SNB-75 CNS 64.5% | U251 CNS 40.4% | PC-3 prostate 46.2% | SK-MEL-5 melanoma 56.3% | UACC-62 melanoma 20.1%
active: HCT-15 colon -65.6% | LOX IMVI melanoma -100% | SK-MEL-28 melanoma 4.32%

CCCCCCCCCCCCN1C(C)=CS/C1=C\C=C\c1scc(C)[n+]1CCCCCCCCCCCC
inactive: HCT-15 colon 56.6% | HT29 colon 11% | SNB-75 CNS 34.3% | SNB-19 CNS 40.2% | LOX IMVI melanoma 25.9% | SK-MEL-28 melanoma 47.2%
active: PC-3 prostate 3.86% | SK-MEL-5 melanoma -83.9% | UACC-62 melanoma 5.41%

O=C(CCl)N(c1ccccc1)c1ccccc1
active: LOX IMVI melanoma -36%
inactive: HCT-15 colon 105% | HT29 colon 114% | SNB-75 CNS 105% | U251 CNS 98.1% | PC-3 prostate 91.4% | SK-MEL-5 melanoma 99.8% | UACC-62 melanoma 95.6% | SK-MEL-28 melanoma 110%

O=C1C=C(Cl)C(=O)c2ccccc21
inactive: HCT-15 colon 98.9% | HT29 colon 119% | SNB-75 CNS 71.4% | SNB-19 CNS 97.4% | PC-3 prostate 81.7% | UACC-62 melanoma 98.2% | SK-MEL-28 melanoma 116%

C=C(C(N)=O)C(N)C(=O)O (centres undefined)
inactive: HCT-15 colon 109% | HT29 colon 100% | SNB-75 CNS 108% | SNB-19 CNS 111% | PC-3 prostate 103% | SK-MEL-5 melanoma 103% | UACC-62 melanoma 114% | SK-MEL-28 melanoma 106%

CC(O)C(O)C(O)C(O)C(O)C(=O)NNc1ccccc1 (centres undefined)
inactive: HCT-15 colon 78.6% | HT29 colon 104% | SNB-75 CNS 82.6% | SNB-19 CNS 97.1% | PC-3 prostate 86.3% | SK-MEL-5 melanoma 107% | UACC-62 melanoma 30.5% | LOX IMVI melanoma 48.1% | SK-MEL-28 melanoma 103%

O=[N+]([O-])CC(O)c1ccccc1 (centres undefined)
inactive: HCT-15 colon 96.6% | HT29 colon 113% | SNB-75 CNS 91.6% | SNB-19 CNS 101% | PC-3 prostate 94.9% | SK-MEL-5 melanoma 103% | UACC-62 melanoma 99.1% | LOX IMVI melanoma 84.5% | SK-MEL-28 melanoma 108%

CSc1nc(C)c(C(=O)CCN2CCN(c3ccccn3)CC2)s1
inactive: HCT-15 colon 97.3% | HT29 colon 102% | SNB-75 CNS 103% | SNB-19 CNS 96.1% | PC-3 prostate 94.3% | SK-MEL-5 melanoma 101% | UACC-62 melanoma 98.7% | SK-MEL-28 melanoma 106%

O=[n+]1c2ccccc2n([O-])c2cc(Cl)ccc21
inactive: HCT-15 colon 43.7% | HT29 colon 74.1% | SNB-75 CNS 50.7% | SNB-19 CNS 94.2% | PC-3 prostate 50.2% | UACC-62 melanoma 81% | SK-MEL-28 melanoma 99.2%

CCN(CC)CCNC(Cc1ccccc1)c1ccc(OCc2ccccc2)cc1 (centres undefined)
inactive: HCT-15 colon 30.4% | HT29 colon 15.4% | SNB-75 CNS 71.4% | SNB-19 CNS 89.3% | PC-3 prostate 56.8% | SK-MEL-5 melanoma 72.8% | LOX IMVI melanoma 58.6% | SK-MEL-28 melanoma 62.5%
active: UACC-62 melanoma -50.8%

O=C1C(=O)c2cccnc2-c2ncccc21
active: HCT-15 colon -20.5% | HT29 colon -62.9% | SNB-75 CNS -13.3% | SNB-19 CNS 0.441% | PC-3 prostate -24.5% | SK-MEL-5 melanoma -100% | LOX IMVI melanoma -83.8% | SK-MEL-28 melanoma -9.12%

NC(=S)N/N=C/c1ncccc1O
inactive: HCT-15 colon 33.7% | HT29 colon 28.5% | SNB-75 CNS 26.7% | SNB-19 CNS 29.1% | PC-3 prostate 37% | UACC-62 melanoma 18.3% | LOX IMVI melanoma 10.5%

COc1ccc2nc3cc([N+](=O)[O-])ccc3c(NNc3ccccc3)c2c1
inactive: HCT-15 colon 69.4% | HT29 colon 94% | SNB-75 CNS 23.5% | SNB-19 CNS 73% | SK-MEL-5 melanoma 88.5% | UACC-62 melanoma 74.6% | LOX IMVI melanoma 84.2% | SK-MEL-28 melanoma 97.1%

C/C(=N/NC(N)=S)c1ccc(C)cc1
inactive: HCT-15 colon 79.9% | HT29 colon 55.8% | SNB-75 CNS 92.9% | SNB-19 CNS 104% | PC-3 prostate 90.6% | UACC-62 melanoma 103% | LOX IMVI melanoma 108% | SK-MEL-28 melanoma 111%

N#C/C(=N\Nc1ccc(Cl)cc1)C(=O)C1CC1
inactive: HCT-15 colon 53.9% | HT29 colon 67.6% | SNB-75 CNS 56.5% | U251 CNS 40.5% | PC-3 prostate 54.3% | UACC-62 melanoma 32.1% | LOX IMVI melanoma 67.2% | SK-MEL-28 melanoma 53.9%
active: SK-MEL-5 melanoma 0.976%
